From PubChem BioAssay (NCATS)
Records with an inconclusive call do not appear. Activity calls are given as the source filed them. Calls follow the shape of the dose curve; as a rule, active = well fitted inhibition curve with a large enough effect; inconclusive = small, poorly fitted or top-dose-only effect; inactive = flat fitted curve, though single readings scatter.

Columns and labels:
Test in all cases: qHTS profiling for inhibitors of Plasmodium falciparum proliferation (AID 504749); also: nearly all actives have a fitted effect of over 60% in size
Details in all cases: P. falciparum in erythrocytes, SYBR Green DNA, 72 h; series mostly up to 28.7 µM
CP335 = test system: CP335
How it was run: (§1)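 SYBR Green fluorescence (ex 485 nm, em 535 nm) reports parasite DNA after 72 h compound exposure of infected red cells at 0.3% parasitemia, 2.5% hematocrit; signal normalized to 0.29 uM artemisinin and vehicle wells.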

DFO2036 = test system: DFO2036
How it was run: as §1

DIV14 = test system: DIV14
How it was run: as §1

DIV17 = test system: DIV17
How it was run: as §1

DIV30 = test system: DIV30
How it was run: as §1

Dd2 = test system: Dd2
How it was run: as §1

ECU = test system: ECU
How it was run: as §1

FAB9 = test system: FAB9
How it was run: as §1

GB4 = test system: GB4
How it was run: as §1

HB3 = test system: HB3
How it was run: as §1

ICS = test system: ICS
How it was run: as §1

JCK = test system: JCK
How it was run: as §1

N140 = test system: N140
How it was run: as §1

P94_40 = test system: P94_40
How it was run: as §1

PAD = test system: PAD
How it was run: as §1

PC15 = test system: PC15
How it was run: as §1

PC26 = test system: PC26
How it was run: as §1

PC49 = test system: PC49
How it was run: as §1

SC27B = test system: SC27B
How it was run: as §1

P93_24 = test system: P93_24
How it was run: as §1

Measured: outcome

CCOC(=O)C(CCc1ccccc1)NC(C)C(=O)N1Cc2ccccc2CC1C(=O)O (centres undefined)
inactive: CP335 | DFO2036 | DIV14 | DIV17 | DIV30 | Dd2 | ECU | FAB9 | GB4 | HB3 | ICS | JCK | N140 | P94_40 | PAD | PC15 | PC26 | PC49 | SC27B

CCc1cccc2c3c([nH]c12)[C@@](CC)(CC(=O)O)OCC3
inactive: CP335 | DFO2036 | DIV14 | DIV17 | DIV30 | Dd2 | ECU | FAB9 | GB4 | HB3 | ICS | JCK | N140 | P93_24 | P94_40 | PAD | PC15 | PC26 | PC49 | SC27B
